This is an account of results in PubChem BioAssay AID493169 (National Center for Advancing Translational Sciences (NCATS), 2011).

Results filed as inconclusive are left out. Entries that show only a call come without a potency. The source made the active and inactive calls. Calls follow the shape of the dose curve; as a rule, active = well fitted inhibition curve with a large enough effect; inconclusive = small, poorly fitted or top-dose-only effect; inactive = flat fitted curve, though single readings scatter.
Potency is read from the fitted curve at half-maximal effect.

The assay can be described thus: CHOP2 Reporter Counterscreen Assay for Inhibitors of Ubiquitin-specific Protease USP2a.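 Also: activated enterokinase alone at 50 pM in a cell-free format rather than USP2a or CHOP2; nearly all actives have a fitted effect of over 55% in size.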 Particulars: purified enterokinase, fluorogenic substrate, 485/531 nm; series mostly up to 38.3 µM. The essentials:
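Fluorescence (485/531 nm) read 10 min after adding 25nM reporter substrate to 50 pM activated EK preincubated 30 min RT with compound; Tris pH 8.0/CaCl2/CHAPS buffer. Data normalized to buffer-alone inhibition; concentration-response curves fitted.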
In general terms: Counterscreens check selectivity or assay interference.
For `COCCn1nnnc1CN(CCc1ccccc1)Cc1cc2ccc(C)cc2[nH]c1=O`, the Potency entry was “inactive”.
Then `O=C(Nc1ccc(Nc2ccncc2)cc1)c1ccc(Nc2ccnc3ccc([N+](=O)[O-])cc23)cc1`, with 3.55 µM (active); and `Cc1ccc(C)c(S(=O)(=O)N2CCN(C(=O)/C=C/c3ccco3)CC2)c1`, with 11.2 µM (active); and `Cc1ccc(S(=O)(=O)N2CCOCC2)cc1NC(=O)CN1C(=O)NC(C)(c2ccc(Cl)cc2Cl)C1=O` (centres undefined), with “inactive”.
As to `Cc1ccccc1OCCn1nc(C(=O)O)c2ccccc2c1=O`, the Potency entry was “inactive”.
The same measure for `O=C(Nc1ccc(S(=O)(=O)Nc2ncccn2)cc1)c1ccc(S(=O)(=O)N2CCCC2)cc1`: “inactive”; for `Cc1c(NC(=O)C2CCCN(S(=O)(=O)c3cnc[nH]3)C2)c(=O)n(-c2ccccc2)n1C` (centres undefined): “inactive”.
Then `Cc1cc(NC(=O)COC(=O)CCCOc2ccc(Cl)cc2C)no1`, with “inactive”; and `O=C1/C(=C/C=C/c2ccco2)SC(=S)N1NS(=O)(=O)c1ccccc1`, with 3.55 µM (active); and `CCOC(=O)N1CCN(C(=O)CN(c2ccc(C)c(C)c2)S(=O)(=O)c2ccccc2)CC1`, with “inactive”.
Then `Nc1cc(N)nc(SCC(=O)N2CCCCC2)n1`, with “inactive”.
Consider `CCOC(=O)C1CCN(C(=O)COC(=O)c2c(C)c(CC)nc3ccccc23)CC1`, for which the Potency result is “inactive”.
The same measure for `CCOC(=O)Nc1nnc(CCc2ccccc2)s1`: “inactive”.
The same measure for `CCCCCCCC/C=C\CCCCCCCC(=O)NCCc1ccc(O)c(O)c1`: “inactive”; for `O=C(N/N=C/c1ccc(F)cc1)c1cc(-c2ccco2)nc2ccccc12`: 2.24 µM (active).
The same measure for `NS(=O)(=O)c1ccc(NC(=O)CN2CCCCC2)cc1`: “inactive”; for `O=C(OCc1ccccc1)C1CCCN1C(=O)c1cccs1` (centres undefined): “inactive”; for `C[C@H](CO)N1C[C@H](C)[C@@H](CN(C)S(=O)(=O)c2cccs2)Oc2c(NC(=O)Nc3ccc4c(c3)OCO4)cccc2C1=O`: “inactive”.
Turning to `Cn1c(=O)c(C(=O)Nc2ncccc2O)c(O)c2ccccc21`, the Potency was 10 µM (active).
Then `Cc1cc(/C=C2\C(=N)N3N=C(c4ccco4)SC3=NC2=O)c(C)n1Cc1ccccc1`, with 7.08 µM (active); and `COc1ccc(-c2csc(N3CCN(C(=O)c4ccco4)CC3)n2)cc1`, with “inactive”.
Then `Cc1ccc(C2=N/C(=C\c3c(C)nn(-c4ccccc4)c3N3CCCC3)C(=O)O2)cc1`, with “inactive”; and `Cc1ccc(Nc2nc(N)nc(CN3CCN(C(=O)c4ccco4)CC3)n2)cc1Cl`, with “inactive”; and `COc1ccccc1C(=O)N1CCN=C1SC`, with “inactive”.
